Compounds with a hit are over-represented: about 3.8% of the library has one in this group of screens.
697 NFkB inh: inhibitors of the PMA/ionomycin-induced NF-kB reporter in 697 B cells; 697 B-cell NF-kB luciferase reporter, 16 h; inhibition, % at 4 µM; hit rate 0.33% among 330,000; AID 435022; in the data active = inhibition above about 35%
Mdm2-MdmX inh: disrupts the human Mdm2-MdmX interaction; hit rate 3% among 330,000; inhibition, % at 8 µM; SaOS-2 split-luciferase Mdm2/MdmX complementation, luminescence; O15151+Q00987; AID 485346;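 active = inhibition of at least 50% at 8 µM in the primary screen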
Shn3 3UTR inh: reduces Shn3 3'UTR luciferase signal in osteoblasts | hit rate 0.52% among 360,000 | Clone20 osteoblast Shn3 3'UTR firefly luciferase, 24 h | inhibition, % at 12.5 µM;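 active = mean inhibition of at least 75% with every replicate also reaching 75%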;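 note: 0% = median of neutral control wells and 100% = pilot-screen positive control compound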
Gli-Sufu antag: antagonists of Gli-Sufu signaling; Sufu-KO-LIGHT fibroblasts, Gli luciferase reporter luminescence; inhibition, % at 5 µM; hit rate 0.74% among 340,000;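 active = inhibition above about 55%, limit read from the data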;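 note: 0% = DMSO-treated cells and 100% = wells with medium but no cells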
Jurkat NFkB inh: lowers PMA/ionomycin-induced NF-kB signal in Jurkat cells; PMA/ionomycin-induced NF-kB luciferase reporter, luminescence; inhibition, % at 4 µM; hit rate 0.53% among 330,000; in the data active = inhibition above about 50%
Jurkat NFkB conf: inhibitors of the PMA/ionomycin-induced NF-kB reporter in Jurkat cells, retest; Jurkat NF-kB luciferase, 16 h; hit rate 27% among 2,700; inhibition, % at 4 µM; shares compounds with Jurkat NFkB inh;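 active = inhibition reaching about 45% at 4 µM in either replicate, limit read from the data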;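 note: plate controls were PMA/ionomycin stimulated DMSO wells for no effect and unstimulated DMSO wells for full effect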
697 NFkB conf: lowers PMA/ionomycin-induced NF-kB signal in 697 B cells; shares compounds with 697 NFkB inh; 697 B-cell NF-kB luciferase, 16 h; inhibition, % at 4 µM; hit rate 35% among 2,000; in the data active = inhibition mostly above about 28%, no sharp cut-off; inactive = mostly below about 22%
Starred values were filed as active, the others as inactive; i = inactive; nt = no result given.

SMILES	697 NFkB inh	Mdm2-MdmX inh	Shn3 3UTR inh	Gli-Sufu antag	Jurkat NFkB inh	Jurkat NFkB conf	697 NFkB conf
Cc1ccc(-n2c(SCC(=O)O)nc3c(sc(=S)n3-c3ccc(C)c(C)c3)c2=O)cc1	6	-17	-15	4	0	nt	nt
CN1CCN(c2ccc(S(=O)(=O)N3CCCCC3)cc2NC(=O)/C=C/c2ccc(OC(F)F)cc2)CC1	-5	39	-33	-1	14	nt	nt
O=C(N/N=C/c1ccc(F)cc1)c1cc[n+]([O-])cc1	-10	10	22	29	0	nt	nt
Cc1c(-c2nc(N)nc(Nc3ccccc3F)n2)oc2ccccc12	-182	-110	-99	-146	-200	-99	nt
COCCN1C(=O)N[C@@H](c2ccco2)C(C(=O)OC)=C1C	2	-4	6	2	-6	nt	nt
Clc1cccc(-c2nnc(-c3ccccc3)o2)c1	-227	-188	-64	-4	-184	-93	nt
Cc1nc2cc(Oc3nc(NCCN(C)C)nc4ccsc34)ccc2s1	nt	nt	2	nt	nt	nt	nt
C/C(CC(=O)Nc1cccc(Br)c1)=N\NC(=O)c1ccc(O)cc1O	1	-47	1	1	-26	nt	nt
S=C(NCC1CCCO1)c1ccc(Br)cc1 (centres undefined)	-5	29	-1	-10	-10	nt	nt
Cc1c(C(=O)OCCOc2ccccc2)[nH]c2c1C(=O)CCC2	-331	-42	57	-71	-83	nt	-380
CC(C)C(N)c1csc(Nc2ccc(C(=O)c3ccccc3)cc2)n1 (centres undefined)	nt	nt	8	nt	nt	nt	nt
Cc1ccc(C(C(=O)NCC2CCCO2)N(C(=O)c2snc(C(N)=O)c2N)c2ccccc2F)o1 (centres undefined)	3	3	13	6	-24	nt	nt
CCOC(=O)c1c2c3c(cccc3n(C)c1=O)C(=O)c1ccccc1-2	-21	21	1	-25	-17	nt	nt
CC(=O)Nc1ccc(-c2nc3cc(Cl)ccc3o2)cc1	-239	-199	-71	-116	-152	-99	nt
CCc1nc2c(OCc3ccc(F)cc3)cccn2c1N(C)C(=O)c1ccc(C)cc1	nt	nt	4	nt	nt	nt	nt
CCn1cc(C(=O)NCCCOC(C)C)c(=O)c2cc(S(=O)(=O)N3CCOCC3)ccc21	11	18	-1	5	14	nt	nt
Cc1cccnc1NC(=S)NC(=O)c1cccs1	-183	-186	-53	-94	-181	-98	nt
Cc1ccn(-c2ccc(NC(=O)c3cccs3)cc2)n1	-44	-133	-30	-68	-156	-88	nt
CC(C)Cc1cc(C(=O)Nc2cccc(O)c2)no1	14	-215	21	-5	-203	-112	nt
CCOc1ccc(-c2nc(-c3ccccc3C)no2)cc1	-267	-223	nt	nt	-167	-124	-302
CSc1nc2ccccc2n1Cc1c(Cl)cccc1Cl	-37	32	-10	19	9	nt	nt
C(=N\Nc1nc(Nc2ccccc2)nc(Nc2ccccc2)n1)/c1ccncc1	20	29	4	-5	-21	nt	nt
N/C(=N\OC(=O)c1ccc(Cl)cc1Cl)c1ccccc1	-292	-35	-4	-55	-195	-70	-436
O=C(Nc1nccs1)c1cc2c(s1)CCCCC2	-307	33	29	8	-39	nt	-356
COc1ccc(OC)c(NC(=O)CSc2ncnc3c2cnn3-c2ccccc2Cl)c1	71*	-12	89*	76*	50*	65*	50*
SMILES	697 NFkB inh	Mdm2-MdmX inh	Shn3 3UTR inh	Gli-Sufu antag	Jurkat NFkB inh	Jurkat NFkB conf	697 NFkB conf
CC(C)(O)c1[nH]c2ccc(C#N)cc2c1C(C)(C)O	59*	17	nt	1	63*	88*	60*
CC(=O)c1cc2c(C)c(C(=O)c3ccccc3)oc2cc1O	-362	-159	-6	-89	-186	-93	-303
COc1cc2sc3ccc(C#CC4(O)CCCCC4)cc3c(=O)c2cc1OC	-332	31	-53	-12	-297	-86	-411
O=C(Oc1ccc2ccccc2c1Cl)N1CCCCCC1	i	-7	-38	-77	-307	-140	i
Cc1ccc2[nH]c(=O)c3cc(C(=O)N(C)C4CCCCC4)sc3c2c1	-30	-25	-3	-11	-47	nt	nt
COC(=O)c1ccc(COc2cc(O)c3c(c2)OC(C)(C)CC3=O)cc1	-26	24	5	0	-1	nt	nt
CC1(C)CC(=O)C=C(c2n[nH]nc2C2CC2)C1	nt	nt	8	nt	nt	nt	nt
COc1ccc(C(=O)N=c2nc3ccccn3s2)cc1	-389	30	44	-56	-83	nt	-282
Cn1cc(CCC(=O)NCc2ccc(Cl)cc2)c2ccccc21	-4	-6	-14	3	4	nt	nt

From PubChem
